PubChem BioAssay (Tox21)
Records with an inconclusive call do not appear. Unmarked numbers belong to inactive results. The call rests on the fitted dose curve.
On the % scale 0 is the no-effect control and ±100 the full control effect.

Assay: qHTS assay to identify small molecule agonists of the hypoxia (HIF-1) signaling pathway - cell viability counter screen (AID 1224844); further: nearly all actives have a fitted effect of over 50% in size
Details: HRE-bla ME-180 viability, CellTiter-Glo luminescence, 17 h; series mostly up to 76.8 µM; activity change, negative = cytotoxicity: at the top concentration
Source text: National Center for Advancing Translational Sciences [NCATS]
NIH Chemical Genomics Center [NCGC]
U.S. Environmental Protection Agency [EPA]
National Institutes of Environmental Health Sciences [NIEHS]
National Toxicology Program [NTP]
U.S. Food and Drug Administration [FDA]
Hypoxia-inducible factor-1 (HIF-1) is the major hypoxia-regulated transcription factor that controls cellular responses to low oxygen concentration. HIF-1 is composed of two subunits: hypoxia responsive HIF-1-alpha and constitutively expressed HIF-1-beta, which is also known as aryl hydrocarbon receptor nuclear translocator. During hypoxic conditions, HIF-1-alpha heterodimerizes with HIF-1-beta and translocates into the nucleus where the HIF-1 complex binds to the hypoxia-response element (HRE) and activates expression of target genes such as VEGF (vascular endothelial growth factor). The HIF-1 pathway is essential to normal growth and development, and is involved in the pathophysiology of cancer, inflammation, and ischemia.
Using a beta-lactamase reporter-gene under control of the hypoxia response element, a cell-based assay [CellSensor(TM) HRE-bla ME-180 from Life Technologies, Carlsbad, CA] was used to measure hypoxia-induced signaling. Tox21 10K library compounds were measured for their ability to induce the reporter gene activity. The cytotoxicity of the Tox21 compound library against HRE-bla ME-180 cell line was tested in parallel by measuring cell viability using CellTiter-Glo assay (Promega, Madison, WI) in the same assay wells.
Tox21 Assay Protocol Summary:
HRE-bla ME-180 cells were dispensed at 2,000 cells per well in 6 uL of assay medium containing 0.5% dialyzed FBS into black wall/clear-bottom 1536-well plates using a Multidrop Combi (Thermo Scientific, Waltham, MA) dispenser. After the assay plates were incubated at 37C and 5% CO2 for 5 hrs, 23 nL of compounds dissolved in DMSO, positive controls or DMSO only was transferred to each well of the assay plate using a Pintool station (Kalypsys, San Diego, CA). The assay plates were incubated at 37C and 5% CO2 for 17 hrs. One uL of LiveBLAzerTM B/G FRET substrate (CCF4-AM) (Life Technologies) was added to each well using a Flying Reagent Dispenser (FRD, Aurora Discovery, San Diego, CA). After 2 hr incubation at room temperature, fluorescence intensity (405 nm excitation, 460 nm and 530 nm emissions) was measured using an Envision plate reader (PerkinElmer, Shelton, CT). For cytotoxicity, 4 ul/well of CellTiter-Glo reagent was added into the assay plates using an FRD. After 30 min incubation at room temperature, the luminescence intensity was measured using a ViewLux plate reader (PerkinElmer).
With `COc1cc2c(cc1OC)-c1cc3ccc(OC)c(OC)c3c[n+]1CC2` the “activity change, negative = cytotoxicity” value was 0.565%. In the case of `CC(C)CCCO`, the “activity change, negative = cytotoxicity” value is reported as 15.3%. In the case of `CC(CC=O)CC(C)(C)C` (stereo not given), the “activity change, negative = cytotoxicity” value is reported as 0.44%. For `O=S(=O)(O)c1cccc2ccccc12`, the “activity change, negative = cytotoxicity” value was 9.38%. For `c1ccc(CCc2ccccc2)cc1`, the “activity change, negative = cytotoxicity” value was 2.53%. With `CC(C(=O)O)c1cccc(Oc2ccccc2)c1` (stereo not given) the “activity change, negative = cytotoxicity” value was 0.0694% [at 35.3 µM]. With `COC(=O)Nc1ccc(Cl)c(Cl)c1` the “activity change, negative = cytotoxicity” value was 14.8%. For `O=C(O)CC(C(=O)O)S(=O)(=O)O` (stereo not given), the “activity change, negative = cytotoxicity” value was 1.56%. With `Cc1ccc(C(=O)c2ccccc2)cc1` the “activity change, negative = cytotoxicity” value was -7.26%. With `CCCCCCCCCCCCCCCCCCO` the “activity change, negative = cytotoxicity” value was 5.33% [at 35.3 µM]. In the case of `CNCCO`, the “activity change, negative = cytotoxicity” value is reported as 0.691%. For `C=C(C)C(=O)OCC(O)CO` (stereo not given), the “activity change, negative = cytotoxicity” value was 4.75% [at 35.3 µM]. In the case of `CCCCCCCC1CCCC1=O` (stereo not given), the “activity change, negative = cytotoxicity” value is reported as 7.34%. In the case of `CCC(C(=O)NC(=O)NC(C)=O)c1ccccc1` (stereo not given), the “activity change, negative = cytotoxicity” value is reported as 7.39% [at 35.3 µM]. In the case of `CC[N+](C)(CC)CCOC(=O)C1c2ccccc2Oc2ccccc21`, the “activity change, negative = cytotoxicity” value is reported as -5.19% [at 35.3 µM]. With `CCCc1nn(C)c2c(=O)[nH]c(-c3cc(S(=O)(=O)N4CCN(C)CC4)ccc3OCC)nc12` the “activity change, negative = cytotoxicity” value was -19.1% [at 35.3 µM]. With `CCC(C)(CN(C)C)OC(=O)c1ccccc1` (stereo not given) the “activity change, negative = cytotoxicity” value was 11.4% [at 35.3 µM]. For `CCCCCCC1CCC(=O)O1` (stereo not given), the “activity change, negative = cytotoxicity” value was 2.15%. For `C=CC(C)(CCC=C(C)C)OC(=O)CC` (stereo not given), the “activity change, negative = cytotoxicity” value was 0.746%. With `CC(C)C1CCC(O)CC1` (stereo not given) the “activity change, negative = cytotoxicity” value was -15.4%. With `O=S(=O)(O)c1cccc2c(S(=O)(=O)O)cccc12` the “activity change, negative = cytotoxicity” value was -2.42%. With `CC(C)C(=O)OC(=O)C(C)C` the “activity change, negative = cytotoxicity” value was 2.74%. With `CCOC(=O)C1=NOC(c2ccccc2)(c2ccccc2)C1` the “activity change, negative = cytotoxicity” value was -28.8%. For `C[C@@H]1CCC[C@H](C)N1`, the “activity change, negative = cytotoxicity” value was 1.91% [at 35.3 µM]. With `CCN[C@@H]1C[C@H](N)[C@@H](OC2OC(CN)=CCC2N)[C@H](O)[C@H]1O[C@H]1OC[C@](C)(O)[C@H](NC)[C@H]1O` (stereo not given in full) the activity change, negative = cytotoxicity was 3.33% [at 0.29 µM]. In the case of `CC(=O)c1cnccn1`, the “activity change, negative = cytotoxicity” value is reported as 13.7%. For `CO[C@@]1(NC(=O)C(C(=O)O)c2ccc(O)cc2)C(=O)N2C(C(=O)O)=C(CSc3nnnn3C)CO[C@@H]21` (stereo not given in full), the “activity change, negative = cytotoxicity” value was -2.54% [at 35.3 µM]. For `COc1cc(C(=O)OC(COCCC(C)C)CN2CCOCC2)cc(OC)c1OC` (stereo not given), the “activity change, negative = cytotoxicity” value was -0.246% [at 35.3 µM]. In the case of `CC(C)C[C@@H](N)C(=O)O`, the activity change, negative = cytotoxicity is reported as 2.77% [at 15.8 µM]. With `CN1[C@@H]2CC[C@H]1CC(OC(=O)C(O)c1ccccc1)C2` (stereo not given in full) the “activity change, negative = cytotoxicity” value was -0.267% [at 35.3 µM]. For `CC(C)c1ccc2ncccc2c1`, the “activity change, negative = cytotoxicity” value was -2.08%. In the case of `O=C(CO)[C@@H](O)[C@H](O)[C@@H](O)CO`, the “activity change, negative = cytotoxicity” value is reported as 0.951% [at 35.3 µM]. With `CCN[C@H]1C[C@H](C)S(=O)(=O)c2sc(S(N)(=O)=O)cc21` the “activity change, negative = cytotoxicity” value was -0.172% [at 35.3 µM]. For `CCO[Si](OCC)(OCC)c1ccccc1`, the “activity change, negative = cytotoxicity” value was 9.27%. For `O=C1CCCCCCCCCCCCCCO1`, the “activity change, negative = cytotoxicity” value was 7.46%. With `CCCCN(CCC(=O)OCC)C(C)=O` the “activity change, negative = cytotoxicity” value was 0.568%. For `O=C(CO)[C@@H](O)[C@H](O)[C@H](O)CO`, the “activity change, negative = cytotoxicity” value was 6.01%. With `O=C1NC(=O)C2CC=CCC12` (stereo not given) the “activity change, negative = cytotoxicity” value was -1.11%. With `CC(=O)C1CCCCC1=O` (stereo not given) the “activity change, negative = cytotoxicity” value was -20.8%. In the case of `C=CCCCCCCCCC(=O)OCC`, the “activity change, negative = cytotoxicity” value is reported as 3.71%.
